Bioassay records deposited in PubChem BioAssay by SRMLSC.
NADH enzymes: inhibition of NAD/NADH coupling enzymes, library profiling | coupled PK/LDH NADH assays, four targets | AID 774 | IC50, µM (doses to about 10 µM) | 65,000 compounds, 0.02% hits;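 active means single-dose screening hits from any of four coupled enzyme assays that gave an IC50 when retested across doses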;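 further: the DPM-DC format reads NADH fluorescence rather than 340 nm absorbance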
Abs 340nm: compounds absorbing at 340 nm; 65,000 tested, under 10 active; fold change at 10 µM; AID 708; compound absorbance at 340 nm, fold over control;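 active means at 10 µM dose, initial 340 nm absorbance at least 2 fold that of control wells; inactive means change under 2 fold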;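 further: initial absorbance extrapolated from kinetic A340 decline of NADH oxidation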
PMK inhibit: S. pneumoniae PMK inhibition; purified PMK, PK/LDH-coupled NADH absorbance 340 nm; inhibition, % at 10 µM; 65,000 compounds, 0.49% hits; AID 539;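 active means top-ranked compounds by inhibition in the single 10 µM screen, taking a fixed number of the strongest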
Spn DPM-DC inh: S. pneumoniae DPM-DC inhibition. purified DPM-DC, PK/LDH coupled NADH fluorescence. calls only at 10 µM. 65,000 compounds, 0.49% hits. AID 556;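 active means the 320 compounds with the highest percent inhibition in the single-dose primary screen, excluding strongly autofluorescent ones, cut at about 32% in these data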;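 further: kinetic rate of NADH fluorescence loss reporting ADP formed by the decarboxylase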
Spn MK inh: blocks S. pneumoniae mevalonate kinase; inhibition, % at 10 µM; 65,000 compounds, 0.48% hits; purified MK, PK/LDH-coupled NADH absorbance 340 nm;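 active means ranked among the strongest by inhibition in the single 10 µM screen, a fixed top-ranked set picked for dose follow-up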
Fluor 339 460: intrinsic fluorescence of library compounds, ex339/em460 – biochemical, MLSMR library, data from DPM-DC assay, artefact control, profiling panel. AID 709. fluorescence fold increase at 10 µM. compound autofluorescence, ex339/em460 nm, NADH buffer; stronger effect = higher value; 1 = no-compound wells, NADH background. 65,000 compounds, 5.5% hits;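 active means at 10 µM, mean starting fluorescence two-fold or more over control wells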;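 further: signal is the first read of a kinetic run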
Numbers stand for hits; n = inactive; x = no result shown; + = active, no number. Sampled rows, rich in hits. Any-hit rate of the full collection: about 6.3%.

SMILES | NADH enzymes | Abs 340nm | PMK inhibit | Spn DPM-DC inh | Spn MK inh | Fluor 339 460
Cc1cccc2cc3c(N)c(C(=O)N4CCOCC4)sc3nc12 | n | n | n | n | n | n
CCS(=O)(=O)N1CCC(C(=O)NCCc2ccc(C)cc2)CC1 | n | n | n | n | n | n
c1ccc(Cn2nnnc2C(c2cccnc2)N2CCN(c3ccccc3)CC2)cc1 (configuration not stated) | n | n | n | n | n | n
Cc1occc1-c1nnc(SCC(=O)Nc2nccs2)n1CCc1ccccc1 | n | n | n | n | n | 2.1
O=c1[nH]c(N2CCc3ccccc3C2)nc2c1CCCC2 | n | n | n | n | n | n
CCCc1cc(=O)n2c(nc3ccccc32)[nH]1 | n | n | n | x | n | 3.9
COc1ccccc1Oc1ccc(S(=O)(=O)NCc2ccccn2)cc1 | n | n | n | n | n | n
CC(C)OC(=O)[C@H]1[C@H](c2ccc(Cl)cc2)[C@@](C#N)(C(N)=O)[C@@H]2C=CC(C(N)=O)=CN21 | n | n | n | n | n | n
COC(=O)c1cc(NC(=O)C2CC=CCC2C(=O)O)cc(C(=O)OC)c1 (configuration not stated) | n | n | n | n | n | n
CCN(CC)c1ccc2c(c1)oc(=O)c1c(Cl)cc(=O)oc12 | n | n | n | n | n | n
CCC1C(=O)n2nc(-c3ccccc3)cc2N=C1C (configuration not stated) | n | n | n | n | n | 2
COc1ccc(CN2CCN(C(=O)c3ccco3)CC2)cc1OCc1ccccc1 | n | n | n | n | 52 | n
CCOC(=O)CSc1nc(N)c(C(=O)Nc2ccc(N(C)C)cc2)s1 | n | n | n | n | n | n
O=C(CCc1nc(-c2ccccc2F)no1)NCCN1CCc2ccccc2C1 | n | n | n | + | n | n
CC(C)NCC(O)Cn1c2c(c3ccccc31)CCc1c-2cnn1-c1ccccc1 (configuration not stated) | n | n | n | x | n | 3.9
O=P(c1ccccc1)(c1ccccc1)C(c1ccco1)N1CCOCC1 (configuration not stated) | n | n | n | n | n | n
Cc1ccc(NC(=O)c2oc3ccc(S(=O)(=O)N4CCOCC4)cc3c2C)cc1C | n | n | n | x | n | 3.1
CCC(=O)Nc1c(OC(=O)CC)ccc2c(C)cc(=O)oc12 | n | n | n | x | n | 2.13
O=C(COc1ccccc1)NCc1nnc(SCC(=O)Nc2nccs2)n1-c1ccccc1 | n | n | n | n | n | n
COc1cc(C(=O)O)ccc1OC(C)=O | n | n | n | n | n | n
CC(=O)Nc1cccc(NC(=O)CSc2nnnn2Cc2ccccc2)c1 | n | n | n | + | x | n
CCC(O)CNc1nc(SC)nc2sc3c(c12)CCN(C)C3 (configuration not stated) | n | n | n | x | n | 2.22
O=C(c1ccc(CS(=O)(=O)Cc2ccc(Cl)cc2)o1)N1CCCC1 | n | n | 26 | n | n | n
N#Cc1ccc(-c2ccco2)nc1SCc1ccccc1 | n | n | n | n | n | 2.1
Cc1cc(C(=O)OCC(=O)NCCc2ccccc2)c(C)o1 | n | n | n | n | n | n
SMILES | NADH enzymes | Abs 340nm | PMK inhibit | Spn DPM-DC inh | Spn MK inh | Fluor 339 460
O=C(OCC#CCSc1nnc(-c2ccccc2)o1)c1cccs1 | n | n | n | n | n | n
Cc1c(NC(=O)COc2ncnc3ccccc23)c(=O)n(-c2ccccc2)n1C | n | n | n | n | n | n
CCN(CC)CCNC(=O)c1ccccc1N | n | n | n | x | n | 2.3
Cc1ccccc1OCc1nnc2c3cnn(C)c3ncn12 | n | n | n | n | n | n
Cc1cc(NC(=O)Cn2cc(C(F)(F)F)cc(Cl)c2=O)no1 | n | n | n | n | n | n
Cc1nnsc1-c1nc2ccccc2[nH]1 | n | n | n | x | n | 4.9
COc1cccc2[nH]c3c(N4CCC(C)CC4)ncnc3c12 | n | n | n | x | n | 3.7
COc1ccc(S(=O)(=O)Nc2ccccc2C(=O)NC(C)C)cc1OC | n | n | n | n | n | n
CCC(=O)c1cc2c(cc1NC(=O)C(C)C)OCCO2 | n | n | n | n | n | 2.1
C=CCn1c(SCc2nc3ccccc3c(=O)[nH]2)nnc1-c1cc2cc(Cl)ccc2o1 | n | n | n | n | n | 2.08
COc1cccc(CC(NC(C)=O)C(=O)NC2CCN(c3nc(C)cc(C)c3C#N)CC2)c1 (configuration not stated) | n | n | n | n | n | n
